# Source: PubChem BioAssay (EPA / NIEHS)
# Activity calls are given as the source filed them. The calls were made as follows: active = hit-call score of the fitted dose curve at least 0.9, where 1 is the maximum; inactive = score below 0.9.
# How the values were obtained:
# [1] = ATG_GRE_CIS: Attagene CIS-FACTORIAL HepG2 Assay for human Glucocorticoid Response Elements (GRE) (AID 2282947); details: HepG2 GRE cis-reporter, Attagene multiplex mRNA; actives raise or lower the signal
# Method in brief: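 Transient MRTU transfection of human HepG2 liver cells; cis-regulated reporters report endogenous factors. 24 h dosing → RNA isolation → RT-PCR → 6-FAM primer extension → HpaI cut → CE fragment analysis. Bidirectional fit, DMSO negative control.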
# [2] = ATG_M_32_CIS: Attagene CIS-FACTORIAL HepG2 Assay for M32 Transcription Factor (Internal Marker) (AID 2282949); details: HepG2 Attagene cis-factorial M32 reporter, mRNA; actives raise or lower the signal;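 also: background control marker of the multiplexed CIS panel rather than a real target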
# Method in brief: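 Fluorescent capillary electrophoresis peaks of HpaI-digested, FAM-labelled RT-PCR reporter products give the signal. Source: transiently transfected human liver HepG2 cells, 24 h after chemical dosing; bidirectional fitting against DMSO.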
# [3] = ATG_M_06_CIS: Attagene CIS-FACTORIAL HepG2 Assay for M06 Transcription Factor (Internal Marker) (AID 2282950); details: HepG2 Attagene CIS-FACTORIAL M06 internal marker reporter; actives raise or lower the signal
# Method in brief: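 Steps: transfect HepG2 with multiplexed cis-element reporter constructs; dose chemical 24 h; extract RNA with DNase treatment; reverse-transcribe, PCR-amplify, 6-FAM label, HpaI digest; separate fragments by capillary electrophoresis. Activity fitted both directions versus DMSO.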
# [4] = target: Hypoxia-inducible factor 1-alpha (Homo sapiens) (UniProt Q16665); test: ATG_HIF1a_CIS: Attagene CIS-FACTORIAL HepG2 Assay for human Hypoxia Inducible Factor 1 (HIF1A) (AID 2282951); details: HepG2 Attagene cis-factorial HIF1a reporter transcription; actives raise or lower the signal
# Sequence of Hypoxia-inducible factor 1-alpha (Homo sapiens) (Q16665 whole entry, looked up): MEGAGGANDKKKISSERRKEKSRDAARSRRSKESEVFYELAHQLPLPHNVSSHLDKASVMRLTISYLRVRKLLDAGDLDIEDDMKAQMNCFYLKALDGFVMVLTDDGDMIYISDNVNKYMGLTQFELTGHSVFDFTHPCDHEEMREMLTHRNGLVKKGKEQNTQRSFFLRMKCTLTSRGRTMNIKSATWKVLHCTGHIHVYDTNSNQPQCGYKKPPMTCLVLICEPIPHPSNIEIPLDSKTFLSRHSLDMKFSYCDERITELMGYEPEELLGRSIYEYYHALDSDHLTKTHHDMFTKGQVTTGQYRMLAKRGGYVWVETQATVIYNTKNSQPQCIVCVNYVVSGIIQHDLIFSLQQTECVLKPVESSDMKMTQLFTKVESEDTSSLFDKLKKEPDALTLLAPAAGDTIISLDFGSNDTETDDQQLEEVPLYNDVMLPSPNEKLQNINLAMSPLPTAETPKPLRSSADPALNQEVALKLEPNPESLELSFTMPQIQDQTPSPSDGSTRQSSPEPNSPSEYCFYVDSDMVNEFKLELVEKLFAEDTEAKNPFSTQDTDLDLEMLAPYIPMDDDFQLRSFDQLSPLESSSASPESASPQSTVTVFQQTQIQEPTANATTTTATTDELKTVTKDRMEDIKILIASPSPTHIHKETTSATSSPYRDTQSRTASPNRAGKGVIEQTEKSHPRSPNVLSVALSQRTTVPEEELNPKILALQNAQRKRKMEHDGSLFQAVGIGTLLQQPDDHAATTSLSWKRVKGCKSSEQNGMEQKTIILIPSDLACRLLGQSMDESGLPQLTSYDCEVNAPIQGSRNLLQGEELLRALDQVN
# Method in brief: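 Activity is fitted in both directions relative to DMSO. Reporter transcripts are read by RT-PCR, fluorescent primer extension and capillary electrophoresis after 24 h chemical treatment. The cells are HepG2 carrying transiently transfected cis-element-driven reporter units responding to endogenous factors.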
# [5] = target: Hepatocyte nuclear factor 6 (Homo sapiens) (UniProt Q9UBC0); test: ATG_HNF6_CIS: Attagene CIS-FACTORIAL HepG2 Assay for human Hepatocyte Nuclear Factor 6 (HNF6) (AID 2282952); details: HepG2 Attagene cis-factorial HNF6 reporter transcription; actives raise or lower the signal
# Sequence of Hepatocyte nuclear factor 6 (Homo sapiens) (Q9UBC0 whole entry, looked up, the tested form may be a part): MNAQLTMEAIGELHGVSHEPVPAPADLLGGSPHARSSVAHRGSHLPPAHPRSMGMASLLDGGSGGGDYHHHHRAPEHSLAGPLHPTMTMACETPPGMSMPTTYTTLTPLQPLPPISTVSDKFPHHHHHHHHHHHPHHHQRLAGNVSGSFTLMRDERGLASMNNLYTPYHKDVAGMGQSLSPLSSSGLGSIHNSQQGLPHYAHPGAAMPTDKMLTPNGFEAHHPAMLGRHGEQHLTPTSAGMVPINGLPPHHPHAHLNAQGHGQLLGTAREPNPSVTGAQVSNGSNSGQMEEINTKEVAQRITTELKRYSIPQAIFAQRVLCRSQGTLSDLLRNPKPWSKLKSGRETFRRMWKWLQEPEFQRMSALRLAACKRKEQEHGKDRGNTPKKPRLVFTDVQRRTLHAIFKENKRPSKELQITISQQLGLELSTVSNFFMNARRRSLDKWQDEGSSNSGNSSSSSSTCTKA
# Method in brief: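 Reporter mRNA induction or loss in HepG2 after 24 h exposure; transient cis-MRTU transfection; fragments quantified by capillary electrophoresis; bidirectional analysis, DMSO as negative control.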
# [6] = target: Heat shock factor protein 1 (Homo sapiens) (UniProt Q00613); test: ATG_HSE_CIS: Attagene CIS-FACTORIAL HepG2 Assay for human Heat Shock Transcription Factor 1 (HSE) (AID 2282953); details: HepG2 HSE cis-reporter, Attagene RNA transcription; actives raise or lower the signal
# Sequence of Heat shock factor protein 1 (Homo sapiens) (Q00613 whole entry, looked up, the tested form may be a part): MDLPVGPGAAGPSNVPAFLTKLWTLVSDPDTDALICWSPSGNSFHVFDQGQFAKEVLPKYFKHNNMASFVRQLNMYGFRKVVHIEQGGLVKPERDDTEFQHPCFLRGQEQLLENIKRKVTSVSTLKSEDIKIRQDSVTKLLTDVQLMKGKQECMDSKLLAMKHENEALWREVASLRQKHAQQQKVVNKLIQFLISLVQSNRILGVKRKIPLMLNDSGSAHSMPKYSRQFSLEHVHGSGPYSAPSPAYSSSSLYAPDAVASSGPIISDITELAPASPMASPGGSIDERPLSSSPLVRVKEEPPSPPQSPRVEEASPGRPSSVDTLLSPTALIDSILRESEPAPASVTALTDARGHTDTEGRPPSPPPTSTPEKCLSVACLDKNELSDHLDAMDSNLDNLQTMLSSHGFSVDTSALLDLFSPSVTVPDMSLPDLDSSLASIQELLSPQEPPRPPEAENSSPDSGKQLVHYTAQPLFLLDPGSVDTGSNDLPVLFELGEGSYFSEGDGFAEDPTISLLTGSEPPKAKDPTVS
# Method in brief: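 Cells were transfected with cis-element-driven reporter constructs, dosed for 24 h, then total RNA was reverse-transcribed and reporter cDNA amplified, FAM-labelled and digested with HpaI. Fragments were resolved by capillary electrophoresis; gain or loss was fitted against DMSO.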
# [7] = ATG_MRE_CIS: Attagene CIS-FACTORIAL HepG2 Assay for human Metal Responsive Element (MRE) (AID 2282954); details: HepG2 MRE cis-reporter transcription, Attagene multiplex; actives raise or lower the signal
# Method in brief: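 Transient MRTU transfection of HepG2 (FuGene 6); 24 h dosing; total RNA → oligo(dT) RT, PCR, 6-FAM primer extension, HpaI cut, CE. Bidirectional fit vs DMSO.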
# [8] = ATG_PBREM_CIS: Attagene CIS-FACTORIAL HepG2 Assay for human Phenobarbital-responsive Enhancer Module (PBREM) (AID 2282955); details: HepG2 PBREM cis-reporter, Attagene multiplexed transcription; actives raise or lower the signal
# Method in brief: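 Endogenous transcription factor activity was read from reporter transcripts in transiently transfected human HepG2 liver cells after 24 h dosing. RT-PCR products were fluorescently labelled, HpaI-cut and sized by capillary electrophoresis; activity fitted bidirectionally against DMSO baseline.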
# [9] = target: Paired box protein Pax-6 (Homo sapiens) (UniProt P26367); test: ATG_Pax6_CIS: Attagene CIS-FACTORIAL HepG2 Assay for human Paired Box 6 (PAX6) (AID 2282956); details: HepG2 CIS-FACTORIAL PAX6 reporter transcription, RNA readout; actives raise or lower the signal
# Sequence of Paired box protein Pax-6 (Homo sapiens) (P26367 whole entry, looked up): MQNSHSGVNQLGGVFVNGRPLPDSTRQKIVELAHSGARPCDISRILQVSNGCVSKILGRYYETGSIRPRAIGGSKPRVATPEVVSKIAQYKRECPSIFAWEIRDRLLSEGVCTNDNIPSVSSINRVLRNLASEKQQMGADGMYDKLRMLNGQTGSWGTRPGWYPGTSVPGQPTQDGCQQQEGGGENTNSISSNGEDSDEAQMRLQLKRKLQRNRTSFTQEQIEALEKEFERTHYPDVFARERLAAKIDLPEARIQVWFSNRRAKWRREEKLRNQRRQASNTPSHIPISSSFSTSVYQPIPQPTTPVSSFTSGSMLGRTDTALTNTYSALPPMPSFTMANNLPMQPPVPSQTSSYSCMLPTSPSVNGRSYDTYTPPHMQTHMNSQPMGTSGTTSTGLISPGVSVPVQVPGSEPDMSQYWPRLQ
# Method in brief: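 HepG2 cells transiently transfected with multiplexed cis-promoter reporter units (endogenous TF activity) were dosed for 24 h. Reporter mRNA was quantified by RT-PCR, 6-FAM labeling, HpaI digestion and capillary electrophoresis; bidirectional fitting versus DMSO baseline.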
# [10] = ATG_PXRE_CIS: Attagene CIS-FACTORIAL HepG2 Assay for human Pregnane X Receptor Element (PXRE) (AID 2282957); details: HepG2 Attagene CIS-FACTORIAL PXRE reporter, mRNA; actives raise or lower the signal
# Method in brief: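 Transiently transfected HepG2 cells were dosed and incubated for 24 h. RNA was then isolated, DNase-treated, reverse-transcribed and reporter sequences amplified. Labeled, HpaI-digested fragments were quantified by capillary electrophoresis against DMSO.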
# [11] = ATG_RORE_CIS: Attagene CIS-FACTORIAL HepG2 Assay for human RAR-related Orphan Receptor Element (RORE) (AID 2282959); details: HepG2 Attagene cis-factorial RORE reporter, mRNA; actives raise or lower the signal
# Method in brief: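 RORE reporter transcripts reflecting endogenous factor activity were read after 24 h compound exposure of transfected HepG2 cells, using reverse transcription, PCR, fluorescent labelling and capillary electrophoresis sizing. Gain or loss fitted against DMSO.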
# [12] = ATG_Sox_CIS: Attagene CIS-FACTORIAL HepG2 Assay for human SRY-box transcription factor (SOX) (AID 2282960); details: HepG2 Attagene cis-factorial SOX reporter, mRNA; actives raise or lower the signal
# Method in brief: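 Reporter transcripts, measured by RT-PCR and capillary electrophoresis of labelled fragments, report endogenous SOX transcription factor activity. Transiently transfected human HepG2 cells receive chemical for 24 h; changes in either direction are fitted relative to DMSO.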
# [13] = target: Transcription factor Sp1 (Homo sapiens) (UniProt P08047); test: ATG_Sp1_CIS: Attagene CIS-FACTORIAL HepG2 Assay for human Specificity Protein 1 (Sp1) (AID 2282961); details: HepG2 Sp1 cis-reporter transcription, actives raise or lower the signal
# Sequence of Transcription factor Sp1 (Homo sapiens) (P08047 whole entry, looked up): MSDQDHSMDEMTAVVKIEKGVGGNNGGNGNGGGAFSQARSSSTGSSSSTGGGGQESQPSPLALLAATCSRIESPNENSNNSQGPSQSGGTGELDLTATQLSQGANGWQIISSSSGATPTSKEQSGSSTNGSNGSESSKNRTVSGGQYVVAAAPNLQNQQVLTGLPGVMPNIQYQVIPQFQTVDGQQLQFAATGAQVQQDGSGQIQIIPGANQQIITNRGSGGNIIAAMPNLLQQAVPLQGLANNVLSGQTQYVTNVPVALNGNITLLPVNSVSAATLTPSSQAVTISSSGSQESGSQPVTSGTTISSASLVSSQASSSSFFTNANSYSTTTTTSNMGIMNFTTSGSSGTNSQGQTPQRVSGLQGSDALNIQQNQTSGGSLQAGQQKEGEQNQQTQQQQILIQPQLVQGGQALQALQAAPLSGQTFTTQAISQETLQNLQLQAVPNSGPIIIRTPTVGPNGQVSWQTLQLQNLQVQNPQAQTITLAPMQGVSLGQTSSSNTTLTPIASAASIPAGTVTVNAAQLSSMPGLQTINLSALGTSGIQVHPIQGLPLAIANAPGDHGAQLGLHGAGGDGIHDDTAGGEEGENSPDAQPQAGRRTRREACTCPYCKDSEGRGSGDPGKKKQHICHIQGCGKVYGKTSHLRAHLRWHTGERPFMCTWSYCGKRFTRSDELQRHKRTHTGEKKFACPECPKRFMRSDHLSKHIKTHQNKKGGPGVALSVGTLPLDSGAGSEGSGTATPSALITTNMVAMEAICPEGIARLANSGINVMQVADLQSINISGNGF
# Method in brief: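 Read-out is reporter transcript level, measured by RT-PCR and fluorescent capillary electrophoresis after 24 h chemical treatment. System: transiently transfected HepG2 cells reporting endogenous transcription factor activity; gain or loss fitted against DMSO baseline.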
# [14] = ATG_SREBP_CIS: Attagene CIS-FACTORIAL HepG2 Assay for human Sterol Regulatory Element Binding (SREBP) (AID 2282962); details: HepG2 Attagene cis-factorial SREBP reporter, mRNA; actives raise or lower the signal
# Method in brief: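 HepG2 cells transiently transfected with multiplexed cis-element reporter units report endogenous transcription factor activity. After 24 h of chemical exposure, reporter mRNA was quantified by RT-PCR, 6-FAM labelling, HpaI digestion and capillary electrophoresis; bidirectional fits used DMSO as baseline.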
# [15] = target: Signal transducer and activator of transcription 3 (Homo sapiens) (UniProt P40763); test: ATG_STAT3_CIS: Attagene CIS-FACTORIAL HepG2 Assay for human Signal Transducer and Activator of Transcription 3 (STAT3) (AID 2282963); details: HepG2, Attagene cis-factorial STAT3 reporter transcription; actives raise or lower the signal
# Sequence of Signal transducer and activator of transcription 3 (Homo sapiens) (P40763 whole entry, looked up): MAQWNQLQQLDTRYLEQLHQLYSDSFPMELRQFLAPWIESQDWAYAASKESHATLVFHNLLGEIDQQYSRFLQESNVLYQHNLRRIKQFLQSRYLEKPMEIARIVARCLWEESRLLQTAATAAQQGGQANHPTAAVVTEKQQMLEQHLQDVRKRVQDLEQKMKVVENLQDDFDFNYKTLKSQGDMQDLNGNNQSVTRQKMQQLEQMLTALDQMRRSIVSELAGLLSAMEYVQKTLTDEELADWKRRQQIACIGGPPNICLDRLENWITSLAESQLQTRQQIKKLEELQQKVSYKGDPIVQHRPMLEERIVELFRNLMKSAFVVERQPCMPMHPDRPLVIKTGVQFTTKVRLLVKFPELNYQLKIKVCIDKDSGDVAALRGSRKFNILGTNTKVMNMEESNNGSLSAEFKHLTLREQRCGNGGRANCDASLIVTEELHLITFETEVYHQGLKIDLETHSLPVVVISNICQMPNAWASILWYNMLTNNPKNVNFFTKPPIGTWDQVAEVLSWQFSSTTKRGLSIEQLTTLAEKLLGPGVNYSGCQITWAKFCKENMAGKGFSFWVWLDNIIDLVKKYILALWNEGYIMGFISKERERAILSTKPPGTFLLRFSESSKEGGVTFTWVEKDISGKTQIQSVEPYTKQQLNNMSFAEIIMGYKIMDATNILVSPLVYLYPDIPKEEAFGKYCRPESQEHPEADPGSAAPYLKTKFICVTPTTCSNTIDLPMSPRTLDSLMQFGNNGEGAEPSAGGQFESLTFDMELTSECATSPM
# Method in brief: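 Endogenous STAT3-responsive cis-element activity was read in transiently transfected HepG2 cells after 24 h treatment. Reporter transcripts were quantified via RT-PCR and capillary electrophoresis, with DMSO as negative control and bidirectional curve fitting.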
# [16] = ATG_TA_CIS: Attagene CIS-FACTORIAL HepG2 Assay for human TA Basal Promoter (AID 2282964); details: HepG2 Attagene CIS-factorial TA basal promoter reporter; actives raise or lower the signal
# Method in brief: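 Steps: transfect HepG2 with MRTUs; dose 24 h; isolate RNA, DNase-treat, reverse-transcribe; PCR and FAM-label reporter cDNA; digest with HpaI 2h at 37 C; run capillary electrophoresis. Activity fitted both directions against DMSO.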
# [17] = ATG_TCF_b_cat_CIS: Attagene CIS-FACTORIAL HepG2 Assay for human T-Cell-Factor with beta-catenin (TCF/b-cat) (AID 2282965); details: HepG2 TCF/beta-catenin cis-reporter transcription, actives raise or lower the signal
# Method in brief: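 Endogenous transcription factor activity is captured through cis-promoter reporter constructs transiently introduced into human HepG2 liver cells. Induced reporter mRNA is measured after 24 h and fitted bidirectionally relative to DMSO.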
# [18] = ATG_ISRE_CIS: Attagene CIS-FACTORIAL HepG2 Assay for human Interferon Regulatory Factor 1 (IRF1) binding to an Interferon-Stimulated Response Element (ISRE) (AID 2282948); details: HepG2 ISRE cis-reporter (Attagene), mRNA transcription readout; actives raise or lower the signal
# Method in brief: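 HepG2 cells transiently transfected with multiplexed cis-promoter reporter units; after 24 h compound exposure, reporter mRNA quantified by RT-PCR, FAM labelling, HpaI digestion and capillary electrophoresis. Bidirectional fit versus DMSO baseline.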
# [19] = ATG_PPRE_CIS: Attagene CIS-FACTORIAL HepG2 Assay for human Peroxisome Proliferator-activated Response Element (PPRE) (AID 2282958); details: HepG2 PPRE cis-element reporter, Attagene transcription factor profiling; actives raise or lower the signal
# Method in brief: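 Endogenous PPRE-driven transcription is measured in HepG2 cells carrying transfected multi-reporter constructs. Reporter transcripts are quantified by RT-PCR, HpaI digestion and capillary electrophoresis 24 h after dosing. DMSO baseline, bidirectional fit.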
compound,measurement,setting,value
CC1(C)[C@@H]2CC[C@@]1(C)[C@H](O)C2,outcome,[1],inactive
same,outcome,[2],inactive
same,outcome,[3],inactive
same,AC50,[4],100 µM (active)
same,outcome,[5],inactive
same,outcome,[6],inactive
same,outcome,[7],inactive
same,outcome,[8],inactive
same,outcome,[9],inactive
same,outcome,[10],inactive
same,outcome,[11],inactive
same,outcome,[12],inactive
same,outcome,[13],inactive
same,outcome,[14],inactive
same,outcome,[15],inactive
same,outcome,[16],inactive
same,outcome,[17],inactive
C=C(C)C(=O)Nc1ccc(Cl)c(Cl)c1,outcome,[18],inactive
same,outcome,[2],inactive
same,outcome,[3],inactive
same,outcome,[4],inactive
same,outcome,[5],inactive
same,outcome,[6],inactive
same,AC50,[7],18.9 µM (active)
same,AC50,[8],27.8 µM (active)
same,outcome,[9],inactive
same,AC50,[10],10.2 µM (active)
same,AC50,[11],27.2 µM (active)
same,outcome,[12],inactive
same,outcome,[13],inactive
same,outcome,[15],inactive
same,outcome,[16],inactive
same,outcome,[17],inactive
O=C[C@H](O)[C@H](O)[C@H](O)CO,outcome,[18],inactive
same,outcome,[2],inactive
same,outcome,[3],inactive
same,outcome,[4],inactive
same,outcome,[5],inactive
same,outcome,[6],inactive
same,outcome,[7],inactive
same,outcome,[8],inactive
same,outcome,[9],inactive
same,outcome,[19],inactive
same,outcome,[12],inactive
same,outcome,[13],inactive
same,outcome,[15],inactive
same,outcome,[16],inactive
OCCOCCOCCOCCO,outcome,[1],inactive
same,outcome,[2],inactive
same,outcome,[3],inactive
same,outcome,[4],inactive
same,outcome,[5],inactive
same,AC50,[6],57.2 µM (active)
same,outcome,[7],inactive
same,outcome,[9],inactive
same,AC50,[10],29.4 µM (active)
same,outcome,[12],inactive
same,outcome,[13],inactive
same,outcome,[14],inactive
same,outcome,[15],inactive
same,outcome,[16],inactive
same,outcome,[17],inactive
O=C(O)CCCCCCCC(=O)O,outcome,[18],inactive
same,outcome,[2],inactive
same,outcome,[3],inactive
same,outcome,[5],inactive
same,outcome,[6],inactive
same,outcome,[7],inactive
same,outcome,[8],inactive
same,outcome,[9],inactive
same,outcome,[10],inactive
same,outcome,[11],inactive
same,outcome,[12],inactive
same,outcome,[13],inactive
same,outcome,[14],inactive
same,outcome,[15],inactive
same,outcome,[16],inactive
same,outcome,[17],inactive
Cc1ccc(C=O)s1,outcome,[18],inactive
same,outcome,[2],inactive
same,outcome,[3],inactive
same,outcome,[5],inactive
same,outcome,[6],inactive
same,outcome,[7],inactive
same,outcome,[8],inactive
same,outcome,[9],inactive
same,AC50,[10],35.7 µM (active)
same,outcome,[19],inactive
same,outcome,[11],inactive
same,outcome,[12],inactive
same,outcome,[13],inactive
same,outcome,[14],inactive
same,outcome,[15],inactive
same,outcome,[16],inactive
same,outcome,[17],inactive
C=C(C)[C@@H]1CCC2=CC(=O)C[C@@H](C)[C@]2(C)C1,outcome,[18],inactive
same,outcome,[3],inactive
same,outcome,[4],inactive
same,outcome,[5],inactive
same,outcome,[6],inactive
same,outcome,[7],inactive
same,outcome,[9],inactive
same,AC50,[10],2.33 µM (active)
same,outcome,[19],inactive
same,outcome,[11],inactive
same,outcome,[12],inactive
same,outcome,[13],inactive
same,outcome,[14],inactive
same,outcome,[16],inactive
same,outcome,[17],inactive
Fc1c(F)c(F)c(Br)c(F)c1F,outcome,[3],inactive
same,outcome,[4],inactive
same,outcome,[5],inactive
same,outcome,[6],inactive
same,outcome,[7],inactive
same,outcome,[8],inactive
same,outcome,[9],inactive
same,AC50,[10],46.5 µM (active)
same,outcome,[19],inactive
same,outcome,[12],inactive
same,outcome,[13],inactive
same,outcome,[14],inactive
same,outcome,[15],inactive
same,outcome,[17],inactive
